Measurements taken from PubChem BioAssay (NCI).
This is part of a sample that, as a whole, favours compounds with a hit. Of some 83,000 tested, about 20% had one in any assay.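 Interpretation: 100, growth as untreated; towards 0, rising growth inhibition; 0, no net growth; 0 to -100, cell death. Compounds scoring below 10 were considered active.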 Values without a mark were called inactive. The source made the active and inactive calls.

Key:
Experiment in all cases: NCI-60 one-dose screen, 48 h (100 = growth as untreated, 0 = no growth, -100 = all killed)
Conditions in all cases: 10 µM unless noted
NCI-H226 lung = system: NCI-H226 lung
NCI-H322M lung = system: NCI-H322M lung
HOP-62 NSCLC = system: HOP-62 NSCLC
NCI-H460 lung = system: NCI-H460 lung
NCI-H522 lung = system: NCI-H522 lung
A549/ATCC NSCLC = system: A549/ATCC NSCLC
786-0 renal = system: 786-0 renal
DU-145 prostate = system: DU-145 prostate
COLO 205 colon = system: COLO 205 colon
HOP-92 NSCLC = system: HOP-92 NSCLC

Row | SMILES | growth (NCI-H226 lung) [%] | growth (NCI-H322M lung) | growth (HOP-62 NSCLC) | growth (NCI-H460 lung) | growth (NCI-H522 lung) | growth (A549/ATCC NSCLC) | growth (786-0 renal) | growth (DU-145 prostate) | growth (COLO 205 colon) | growth (HOP-92 NSCLC) [%]
1 | C#Cc1nc(C2=C(C)C(OC(=O)CCC(=O)O)CC2)cs1 (centres undefined) | 106 | 104% | 111% | 107% | 101% | 90.7% | -86.5% (active) | 106% | – | –
2 | C#Cc1nc(C2=C(C)C(O)CC2)cs1 (centres undefined) | 110 | 111% | 103% | 113% | 97.2% | 100% | -87.8% (active) | 110% | 118% | –
3 | CCOC(=O)c1c(Nc2ccccc2)nn2c(-c3ccco3)c(C#N)cnc12 | 76.9 | 96.8% | 95.6% | 93.1% | 82.6% | 95.2% | 67.2% | 87.9% | 98.6% | –
4 | CCOC(=O)c1c(Nc2ccccc2)nn2c(N)c(C#N)c(-c3ccc(Cl)cc3)nc12 | 42.1 | 77.4% | 53.9% | 12.1% | 72.3% | 46% | 38.7% | 62% | 69.4% | –
5 | COc1cc(/C=C/C(=O)c2cc(OC)c(OC)c(OC)c2)ccc1OCc1ccccc1 | 48.6 | 45.5% | 40.8% | 22.4% | 49.3% | 38.8% | 40.1% | 27.2% | 93.4% | –
6 | Fc1ccc(-c2cc3nc(C(Cl)Cl)nc(-c4ccc(Cl)cc4)n3n2)cc1 | 78.9 | -44.9% (active) | -25.8% (active) | -66.3% (active) | 30.3% | -58.2% (active) | 47.4% | -23% (active) | -56.6% (active) | –
7 | CS(=O)(=O)c1ccc(-c2nc3ccccn3c2/C=N/Nc2nc(-c3ccc(Cl)cc3)cs2)cc1 | 108 | 111% | 109% | 102% | 96.2% | 98.2% | 79.8% | 106% | 112% | –
8 | CN(C)c1ccc(-c2c(NC(C)(C)C)nc3c(OCCc4ccccc4)cccn23)cc1 | 10.6 | 12.2% | 25.1% | 3.22% (active) | 5.7% (active) | 23.2% | 20.8% | 33.2% | -84.6% (active) | –
9 | Clc1ccc2c(NCCCn3ccnc3)c3oc4ccc(Cl)cc4c3nc2c1 | 57.8 | 71% | 66.6% | 11.1% | 82.9% | 89.2% | 41.6% | 92% | 96.5% | –
10 | COc1cc(-c2ccc3ncnc(NC(C)c4ccccc4)c3c2)cnc1OC (centres undefined) | 52.8 | 15.4% | 44.4% | 64.5% | 40.9% | 41.9% | 44.2% | 37.2% | – | –
11 | O=C(CCN1C(=O)/C(=C/c2ccccc2F)SC1=S)N1CCOCC1 | 105 | 80.5% | 117% | 90.7% | 41.4% | 102% | 77.4% | 57.5% | 108% | –
12 | N=C1CC(=O)NN1C(=O)CSc1nc2sc3c(c2c(=O)n1-c1ccc(Cl)cc1)CCCC3 | 103 | 103% | 90.3% | 101% | 102% | 102% | 94.2% | 111% | 123% | –
13 | NS(=O)(=O)c1ccc(Nc2nc(SCC(=O)c3ccc(Cl)cc3)nc3ccccc23)cc1 | 87.1 | 86.5% | 95.3% | 97.1% | 88% | 97.1% | 96% | 97.1% | 107% | –
14 | CC(C)(O)c1cncc(-c2ccc3ncnc(N4CCc5cc(F)c(Cl)cc54)c3c2)c1 | 23.7 | -0.361% (active) | 30.2% | 17.2% | 18.5% | 15.8% | 11.7% | 14.4% | 30.1% | –
15 | CN(C)CCCNc1c2ccc(Cl)cc2nc2c1oc1ccc(Cl)cc12 | 25.7 | 2.57% (active) | 47.7% | -31.2% (active) | 16.7% | -38.4% (active) | -85.3% (active) | -48.8% (active) | – | –
16 | Cc1c(Nc2nnc(SCC(=O)Nc3sc4c(c3C#N)CCCC4)s2)c(=O)n(-c2ccccc2)n1C | 104 | 98.9% | 107% | 100% | 97.5% | 106% | 108% | 105% | – | 121
17 | COc1ccc(/C=C2\SC(=Nc3cc(C)on3)NC2=O)cc1 | 102 | 97.7% | 96% | 103% | 100% | 102% | 102% | 109% | 103% | –
18 | C#C[C@]1(O)CC[C@H]2[C@@H]3CC=C4c5sc(Nc6ccc(Cl)cn6)nc5CC[C@]4(C)[C@H]3CC[C@@]21C | 77.1 | 82.3% | 34.8% | 28.3% | 67.7% | 50.3% | -78.8% (active) | 63.4% | 88.8% | –
19 | CC(=O)c1ccc(Nc2nc(SC(C)C)nc(-c3ccccc3)c2C#N)cc1 | 123 | 98.7% | 92.7% | 101% | 86.8% | 93.5% | 84.7% | 91.2% | 114% | –
20 | Nc1cc(-c2c[nH]c3ccccc23)nc2cc(-c3c[nH]c4ccccc34)nn12 | 67.3 | 80.8% | 95.3% | – | 43% | 58.3% | 46.8% | 40.2% | 49.4% | 72.5
21 | N[C@@H](Cc1cn(-c2ccnc3ccccc23)nn1)C(=O)O | 109 | 102% | 95.1% | 112% | 101% | 101% | 104% | 110% | – | –
22 | CC(=O)Oc1ccccc1C(=O)Nc1ccc(C(=O)/C=C/c2ccncc2)cc1 | 92.5 | 78.3% | 91.4% | 45.8% | 71.8% | 56.5% | 33.9% | 35.6% | – | 66.1
23 | CC(C)(C)OC(=O)N1C(=O)c2c(c3c4ccccc4[nH]c3c3ccc4ccccc4c23)C1=O | 61.3 | 52.8% | 52.2% | 37.3% | 47.2% | 59.7% | 77.1% | 57.3% | 68.1% | –
24 | CCN1CCN(/C(=N\c2sc(-c3ccccc3)nc2-c2ccccc2)c2ccccc2)CC1 | 56.2 | 91.8% | 95.4% | 72.1% | 71.6% | 80.2% | 51.2% | 93.7% | 84.5% | –
25 | COc1ccc(-c2nc3ccc(-c4nnc(SCC(=O)Nc5ccc(C(=O)/C=C/c6ccc(Cl)cc6)cc5)o4)cc3[nH]2)cc1OC | 98.5 | 95.8% | 103% | 103% | 98.4% | 103% | 103% | 109% | 116% | –
26 | CSCCC(C(=O)O)N1C(=O)/C(=C/c2ccc(O)c(O)c2)SC1=S (centres undefined) | 107 | 91.8% | 100% | 109% | 102% | 108% | 94.4% | 108% | – | 108
27 | COc1ccc(-c2cc(C(=O)N=Nc3c(O)[nH]c4ccccc34)c3ccccc3n2)cc1OC | 86.2 | 89.7% | 93.2% | 99% | 90.2% | 95.7% | 104% | 104% | 98.3% | –
